Compound activity: PubChem, Johns Hopkins Ion Channel Center
KCNQ2 enhance = potentiators of rat KCNQ2 potassium channel | Potassium voltage-gated channel subfamily KQT member 2 (Rattus norvegicus), O88943 | CHO-K1 KCNQ2, FluxOR thallium flux fluorescence; stronger effect = higher value | B-score at 10 µM | 0.54% of 310,000 active;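 active = fluorescence ratio B-score at least 3 SD of library B-scores, with initial fluorescence B-score within 3 of them, cut at about 5.3 in these data; same plate scores as AID 2156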;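 also: B-score of peak minus minimum over baseline fluorescence ratio after K+ and Tl+ stimulus; positive B-score means potentiation of KCNQ2 with more thallium influx and brighter signal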
Target sequence (O88943 whole entry, looked up): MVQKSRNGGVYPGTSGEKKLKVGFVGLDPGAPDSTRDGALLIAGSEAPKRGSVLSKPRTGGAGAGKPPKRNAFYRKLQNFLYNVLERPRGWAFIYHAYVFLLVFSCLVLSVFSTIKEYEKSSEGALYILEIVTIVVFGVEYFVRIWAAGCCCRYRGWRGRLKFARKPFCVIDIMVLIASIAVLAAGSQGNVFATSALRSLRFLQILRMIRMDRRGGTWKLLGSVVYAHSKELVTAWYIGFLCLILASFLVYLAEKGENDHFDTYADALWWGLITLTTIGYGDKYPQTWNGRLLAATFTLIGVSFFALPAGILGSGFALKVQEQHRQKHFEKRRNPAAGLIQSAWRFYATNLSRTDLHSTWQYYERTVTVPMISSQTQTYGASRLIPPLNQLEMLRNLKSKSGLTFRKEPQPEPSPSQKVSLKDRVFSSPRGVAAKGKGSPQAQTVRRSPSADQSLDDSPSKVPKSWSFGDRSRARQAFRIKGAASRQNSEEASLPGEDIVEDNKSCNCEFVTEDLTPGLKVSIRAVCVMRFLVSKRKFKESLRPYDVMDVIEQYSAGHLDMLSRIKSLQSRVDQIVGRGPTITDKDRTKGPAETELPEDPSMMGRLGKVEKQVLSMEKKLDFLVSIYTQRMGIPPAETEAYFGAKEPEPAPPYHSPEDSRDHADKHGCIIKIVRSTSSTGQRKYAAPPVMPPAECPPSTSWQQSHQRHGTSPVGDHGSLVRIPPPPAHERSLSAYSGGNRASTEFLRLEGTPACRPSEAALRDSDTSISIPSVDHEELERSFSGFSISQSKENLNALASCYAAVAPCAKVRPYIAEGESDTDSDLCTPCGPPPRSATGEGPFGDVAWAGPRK
KCNQ2 inh = rat KCNQ2 potassium channel inhibitors, primary screen, cell-based, CHO-K1, FluxOR thallium flux, B-score; 20 min; stronger effect = lower value; B-score at 10 µM; 1.1% of 310,000 active; AID 2156, 2009;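 active = fluorescence ratio B-score at most minus 3 library SDs, with starting brightness B-score within 2 library SDs, cut at about -5.5 in these data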
The depositor's hits bear a star; i = inactive; x = no result shown. This is a sample that favours compounds with a hit; in the whole collection about 1.6% have one here.

SMILES	KCNQ2 enhance	KCNQ2 inh
Clc1ccc(CSC2=NCCCN2)cc1Cl	2.7	i
O=C1CCCCN1CCC(=O)N1CCCC(Nc2ccccc2)C1 (stereo unspecified)	1.48	i
Cc1c(Cl)cccc1-n1c(SCC(=O)N2CCC(C(=O)O)CC2)nc2ccccc2c1=O	0.45	i
CCN(CC)S(=O)(=O)c1ccc(N2CCOCC2)c(NC(=O)c2cc(C)cc(C)c2)c1	-6.18	-6.18*
CO/N=C/c1cc([N+](=O)[O-])ccc1Sc1ccc(C)cc1	-7.42	-7.42*
COC(=O)c1cn(C(=O)c2cc(OC)cc(OC)c2)c2ccccc12	-6.34	-6.34*
CCN(CC)c1ccc(S(=O)(=O)Nc2cc(Cl)ccc2Cl)cc1NC(=S)NC(=O)C1CCCC1	-7.07	-7.07*
CCO/C(C)=N/n1c2nc3ccccc3nc2c2c(=O)n(Cc3ccccc3Cl)c(C)nc21	-8.38	-8.38*
CC(=O)N(CC(=O)O)c1ccccc1	0.66	i
CCC(C)[C@H](NC(=O)N1CCC(C)CC1)C(=O)OC (stereo partly specified)	1.04	i
O=C(NCC(c1ccco1)N1CCc2ccccc21)c1ccccc1 (stereo unspecified)	x	i
Cc1nc(NCCc2cnc[nH]2)c2oc3ccccc3c2n1	0.94	i
COc1ccc(C(=O)C(c2ccccc2)N2CCOCC2)cc1 (stereo unspecified)	1.18	i
CC1CCCN(c2ccc(C(=O)NCc3ccc4c(c3)OCO4)cc2[N+](=O)[O-])C1 (stereo unspecified)	8.28*	i
COCCNC(=O)c1ccc(N2CC3CC(C2)c2cccc(=O)n2C3)c(NC(=O)c2ccc(Br)o2)c1 (stereo unspecified)	0.76	i
CCOC(=O)CSC1=C(C#N)C(c2ccco2)C(C(=O)Nc2cccc(C(F)(F)F)c2)=C(C)N1 (stereo unspecified)	-7.22	-7.22*
COc1cccc(OC)c1C(=O)Nc1ccccc1NC(=O)c1c(OC)cccc1OC	0.06	i
C/C(=N/NC(=O)c1ccoc1C)C12CC3CC(CC(C3)C1)C2	0.51	i
COc1ccc(C(CCN2CCCC(C)C2)c2c(OC)cc(OC)c3c(-c4ccccc4)cc(=O)oc23)cc1 (stereo unspecified)	-5.95	-5.95*
Cc1nc(CN2CCCCC2)cc(=O)[nH]1	0.58	i
CN(C)/C=C(\C#N)S(=O)(=O)c1ccc(Cl)cc1	-6.76	-6.76*
COc1ccc(C2(CNC(=O)Cc3ccc(OC)c(OC)c3)CCOCC2)cc1	1.11	i
CC(C)CC(=O)Nc1ccc2c3c(cccc13)CC2	25.5*	i
CCOCc1cn(CC(=O)c2ccc(Cl)cc2)c(C)nc1=N	1.82	i
O=C(Cc1ccc(F)cc1)Nc1nccs1	x	i
SMILES	KCNQ2 enhance	KCNQ2 inh
Cc1nc2sc(C(c3ccco3)N3CCC(Cc4ccccc4)CC3)c(O)n2n1 (stereo unspecified)	0.14	i
COc1ccc(C(=O)O)cc1NC(=S)NC(=O)/C=C/c1ccc(C(C)C)cc1	1.99	i
C=CCOn1c(=O)c(-c2ccc(OCC)cc2)[n+]([O-])c2ccccc21	x	i
CC1C(=O)N2CCCc3cc(NC(=O)C(=O)NCc4ccccn4)cc1c32 (stereo unspecified)	0.58	i
O=C(NC1CCC(C(=O)O)CC1)OCc1ccccc1 (stereo unspecified)	0.05	i
COc1ccc(-n2nc(C(=O)NCC(=O)N3CCN(c4ccccn4)CC3)c3ccccc3c2=O)cc1	-8.21	-8.21*
O=C(CCCCC(=O)NNC(=O)COc1ccccc1)NNC(=O)COc1ccccc1	0.42	i
O=S(=O)(NCc1ccccc1)c1ccc(S(=O)(=O)N(Cc2ccccn2)Cc2ccco2)cc1	x	i
N#Cc1ccc(CSc2nnc(-c3ccccc3)n2Cc2ccco2)cc1	x	i
CCOc1cc(N2CCOCC2)c(OCC)cc1NC(=O)CN1CCC(Cc2ccccc2)CC1	6.14*	i
O=C(NCc1ccccc1)c1noc2c1CCCC2	x	i
O=C(Cc1csc(NC(=O)c2ccc(F)cc2)n1)NO	-5.66	-5.66*
COC(=O)c1cc(=O)n(Cc2ccc(OC)c(OC)c2)c(=Nc2ccc(F)cc2)s1	x	i
Cc1ccc(NC(=O)COC(=O)C2CC(=O)N(Cc3ccccc3)C2)cc1F (stereo unspecified)	0.72	i
Cc1ccc2c(CC(=O)NCCc3ccc(S(N)(=O)=O)cc3)coc2c1	0.58	i
CCCCn1c(=O)[nH]c(=O)c2c1ncn2Cc1ccco1	0.89	i
CCCN(CC1CC1)c1nc(C)nc(Nc2c(Cl)cc(Cl)cc2Cl)c1Cl	-5.63	-5.63*
CCc1ccc2c(c1)c(N=NC1=NC(=O)CS1)c(O)n2C	5.85*	i
Cc1ccc(Cc2nc3ccccc3[nH]2)cc1	x	i
CCn1cc(C(=O)NCCCN2CCN(C)CC2)c(=O)c2cc(S(=O)(=O)N3CCc4ccccc4C3)ccc21	x	i
O=C(Nc1cccc([N+](=O)[O-])c1)Nc1ccc2c(c1)OCCO2	x	i
CCOC(=O)c1c(NC(=O)C2c3ccccc3Oc3ccccc32)sc(C(C)=O)c1C	-5.7	-5.7*
O=[N+]([O-])c1ccccc1Oc1ccc(Cl)c2cccnc12	0.23	i
CCCCN(C(=O)c1cccc(S(=O)(=O)N2CC(C)OC(C)C2)c1)c1c(N)n(CC(C)C)c(=O)[nH]c1=O (stereo unspecified)	0.01	i
Nc1nc(-c2cccnc2)nc2sc3c(c12)CCCC3	3.48	i
SMILES	KCNQ2 enhance	KCNQ2 inh
N#CC(C(=O)NC1CCCCC1)c1nc2ccccc2nc1N1CCN(c2ccc(F)cc2)CC1 (stereo unspecified)	-5.77	-5.77*
CC(C)N(Cc1cn[nH]c1-c1ccc(-c2ccccc2)cc1)Cc1nccn1C	x	i
CC(C)(C)C(=O)Nc1c2c(nn1-c1ccccc1)CSC2	-8.16	-8.16*
COCCCNCCCOc1ccc(C(C)(C)c2ccccc2)cc1	0.52	i
COc1cccc(CNC(=O)C2=C(C)C(=O)OC23CCC(C)CC3)c1 (stereo unspecified)	-6.9	-6.9*
CC1C(=O)C(C)C(c2ccc(Br)cc2)NC1c1ccc(Br)cc1 (stereo unspecified)	-6.28	-6.28*
CCOc1ccc(N(Cc2ccc(OC)cc2)C(=O)c2ccco2)cc1	x	i
Cc1sc2nc(SCc3nc(-c4ccccc4)no3)n(-c3ccccc3)c(=O)c2c1C	-9.03	-9.03*
CCC(=O)N1CCN(c2cc(N3CCCC3)c(F)cc2[N+](=O)[O-])CC1	0.05	i
O=C(COC(=O)Cc1c[nH]c2ccccc12)Nc1ccccc1	x	i
O=C(NCCCNC(=O)c1cnccn1)c1cccc(F)c1	x	i
COc1ccc(OCC(=O)N2CCc3ccccc3C2)cc1	x	i
Cc1ccc(S(=O)(=O)N(C)c2ccc(C(=O)NCC(c3cccs3)N3CCOCC3)cc2)cc1 (stereo unspecified)	x	i
Cc1ccc(C)c(S(=O)(=O)N2CCN(C(C)C(=O)Nc3ccccc3-c3ccccc3)CC2)c1 (stereo unspecified)	-5.83	-5.83*
CCN(CC(=O)NCc1ccc(Cl)cc1)C(=O)CSc1ccc(F)cc1	x	i
COc1ccccc1C(=O)N/C(=C\c1ccc(Br)cc1)C(=O)NCCO	x	i
